Test results reported in ChEMBL document CHEMBL2218924, “A broad activity screen in support of a chemogenomic map for kinase signalling research and drug discovery” (Biochem J, 2013).

What was measured:
[1] = molecular target: T1, Serine/threonine-protein kinase BRSK1 (Homo sapiens) (UniProt Q8TDC3); conditions: at 1 µM
T1 sequence (whole entry): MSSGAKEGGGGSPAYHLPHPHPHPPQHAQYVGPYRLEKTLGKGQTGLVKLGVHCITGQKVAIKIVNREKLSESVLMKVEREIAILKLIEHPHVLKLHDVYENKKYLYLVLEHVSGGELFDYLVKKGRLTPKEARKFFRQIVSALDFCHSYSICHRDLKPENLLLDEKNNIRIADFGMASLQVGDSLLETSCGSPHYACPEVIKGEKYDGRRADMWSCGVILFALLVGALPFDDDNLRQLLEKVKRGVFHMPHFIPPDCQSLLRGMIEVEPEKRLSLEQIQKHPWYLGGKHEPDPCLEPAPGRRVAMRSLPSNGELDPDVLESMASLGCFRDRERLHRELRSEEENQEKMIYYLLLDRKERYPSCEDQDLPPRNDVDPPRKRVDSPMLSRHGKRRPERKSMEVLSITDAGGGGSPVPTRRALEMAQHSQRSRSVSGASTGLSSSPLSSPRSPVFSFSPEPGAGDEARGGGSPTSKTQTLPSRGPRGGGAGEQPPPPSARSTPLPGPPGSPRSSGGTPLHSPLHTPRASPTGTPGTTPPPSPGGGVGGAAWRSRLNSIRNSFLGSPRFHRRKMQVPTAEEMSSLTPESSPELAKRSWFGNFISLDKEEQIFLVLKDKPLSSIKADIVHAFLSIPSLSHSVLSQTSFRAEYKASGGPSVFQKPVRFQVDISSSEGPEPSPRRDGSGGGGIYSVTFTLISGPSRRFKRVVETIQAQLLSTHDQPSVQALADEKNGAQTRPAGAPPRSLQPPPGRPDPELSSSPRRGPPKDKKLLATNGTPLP

[2] = molecular target: T1, Serine/threonine-protein kinase BRSK1 (Homo sapiens); conditions: at 10 µM
[3] = molecular target: T2, Serine/threonine-protein kinase BRSK2 (Homo sapiens) (UniProt Q8IWQ3); conditions: at 1 µM
T2 sequence (whole entry): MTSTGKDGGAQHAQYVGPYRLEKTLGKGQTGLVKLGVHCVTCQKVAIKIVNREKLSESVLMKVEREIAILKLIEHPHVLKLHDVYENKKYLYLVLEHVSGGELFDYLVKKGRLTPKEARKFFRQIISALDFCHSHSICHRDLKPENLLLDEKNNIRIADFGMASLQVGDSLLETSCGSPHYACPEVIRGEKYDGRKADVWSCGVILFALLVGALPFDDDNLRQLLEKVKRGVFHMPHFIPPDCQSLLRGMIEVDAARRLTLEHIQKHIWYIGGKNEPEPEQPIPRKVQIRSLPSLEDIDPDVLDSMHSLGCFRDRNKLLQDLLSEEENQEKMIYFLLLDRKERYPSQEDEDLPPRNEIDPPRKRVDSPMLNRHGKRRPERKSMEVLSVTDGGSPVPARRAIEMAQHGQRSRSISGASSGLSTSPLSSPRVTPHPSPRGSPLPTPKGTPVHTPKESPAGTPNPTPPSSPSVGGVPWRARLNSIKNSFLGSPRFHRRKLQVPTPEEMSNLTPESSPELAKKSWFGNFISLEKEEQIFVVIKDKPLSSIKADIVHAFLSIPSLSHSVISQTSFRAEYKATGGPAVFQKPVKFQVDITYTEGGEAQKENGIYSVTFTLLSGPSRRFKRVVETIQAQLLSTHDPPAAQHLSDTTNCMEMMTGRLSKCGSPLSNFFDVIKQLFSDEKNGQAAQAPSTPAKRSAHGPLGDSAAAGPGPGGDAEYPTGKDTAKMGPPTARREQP

[4] = molecular target: T2, Serine/threonine-protein kinase BRSK2 (Homo sapiens); conditions: at 10 µM
[5] = molecular target: T3, Cyclin-dependent kinase 1/cyclin B1 (Homo sapiens) (UniProt P06493+P14635); conditions: at 1 µM
[6] = molecular target: T3, Cyclin-dependent kinase 1/cyclin B1 (Homo sapiens); conditions: at 10 µM
[7] = molecular target: T4, Cyclin-dependent kinase 2/cyclin A (Homo sapiens) (UniProt P24941+P20248+P78396); conditions: at 1 µM
[8] = molecular target: T4, Cyclin-dependent kinase 2/cyclin A (Homo sapiens); conditions: at 10 µM
[9] = molecular target: T5, Cyclin-dependent kinase 2/cyclin E (Homo sapiens) (UniProt P24864+P24941+O96020); conditions: at 1 µM
[10] = molecular target: T5, Cyclin-dependent kinase 2/cyclin E (Homo sapiens); conditions: at 10 µM
[11] = molecular target: T6, CDK3/cyclin E (Homo sapiens) (UniProt P24864+O96020+Q00526); conditions: at 1 µM
[12] = molecular target: T6, CDK3/cyclin E (Homo sapiens); conditions: at 10 µM
[13] = molecular target: T7, Cyclin-dependent kinase 5/CDK5 activator 1 (Homo sapiens) (UniProt Q00535+Q15078); conditions: at 1 µM
[14] = molecular target: T7, Cyclin-dependent kinase 5/CDK5 activator 1 (Homo sapiens); conditions: at 10 µM
[15] = molecular target: T7, Cyclin-dependent kinase 5/CDK5 activator 1 (Homo sapiens); conditions: at 1 µM; remark: listed apart in the source
[16] = molecular target: T7, Cyclin-dependent kinase 5/CDK5 activator 1 (Homo sapiens); conditions: at 10 µM; remark: listed apart in the source
[17] = molecular target: T8, CDK6/cyclin D3 (Homo sapiens) (UniProt P30281+Q00534); conditions: at 1 µM
[18] = molecular target: T8, CDK6/cyclin D3 (Homo sapiens); conditions: at 10 µM
[19] = molecular target: T9, Cyclin-dependent kinase 7/ cyclin H (Homo sapiens) (UniProt P51946+P50613); conditions: at 1 µM
[20] = molecular target: T9, Cyclin-dependent kinase 7/ cyclin H (Homo sapiens); conditions: at 10 µM

T3 sequence (P06493 whole entry, looked up): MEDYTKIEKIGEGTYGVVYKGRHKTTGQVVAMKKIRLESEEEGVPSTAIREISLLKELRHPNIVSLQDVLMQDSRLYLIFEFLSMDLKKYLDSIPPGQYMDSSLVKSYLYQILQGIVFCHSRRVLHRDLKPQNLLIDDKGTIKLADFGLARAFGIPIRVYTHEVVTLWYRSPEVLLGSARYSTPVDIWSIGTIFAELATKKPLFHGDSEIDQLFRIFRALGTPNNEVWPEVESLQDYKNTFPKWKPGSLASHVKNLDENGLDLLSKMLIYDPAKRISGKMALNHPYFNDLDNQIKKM
T3 sequence (P14635 whole entry, looked up): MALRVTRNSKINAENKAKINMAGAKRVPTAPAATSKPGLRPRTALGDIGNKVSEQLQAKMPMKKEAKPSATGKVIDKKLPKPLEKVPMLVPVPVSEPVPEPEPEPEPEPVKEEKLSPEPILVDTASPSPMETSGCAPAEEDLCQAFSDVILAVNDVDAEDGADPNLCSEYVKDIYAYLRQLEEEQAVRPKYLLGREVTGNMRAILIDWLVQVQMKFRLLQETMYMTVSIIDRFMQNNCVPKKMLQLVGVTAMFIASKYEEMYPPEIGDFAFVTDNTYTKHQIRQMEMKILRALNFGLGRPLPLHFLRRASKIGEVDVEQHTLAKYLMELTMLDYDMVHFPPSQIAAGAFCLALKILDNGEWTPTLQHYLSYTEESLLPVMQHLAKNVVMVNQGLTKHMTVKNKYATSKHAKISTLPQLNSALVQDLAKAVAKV
T6 sequence (O96020 whole entry, looked up): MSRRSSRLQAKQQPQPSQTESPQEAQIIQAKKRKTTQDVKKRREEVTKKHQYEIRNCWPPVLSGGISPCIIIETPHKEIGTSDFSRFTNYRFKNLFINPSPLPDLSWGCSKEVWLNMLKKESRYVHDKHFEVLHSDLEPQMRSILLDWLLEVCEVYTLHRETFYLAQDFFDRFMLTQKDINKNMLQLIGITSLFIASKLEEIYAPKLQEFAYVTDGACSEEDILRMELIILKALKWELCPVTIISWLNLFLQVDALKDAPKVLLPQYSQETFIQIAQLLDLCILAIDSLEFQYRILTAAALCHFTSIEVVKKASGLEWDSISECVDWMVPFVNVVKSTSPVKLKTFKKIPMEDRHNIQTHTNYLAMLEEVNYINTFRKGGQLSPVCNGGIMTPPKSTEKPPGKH
T6 sequence (P24864 whole entry, looked up): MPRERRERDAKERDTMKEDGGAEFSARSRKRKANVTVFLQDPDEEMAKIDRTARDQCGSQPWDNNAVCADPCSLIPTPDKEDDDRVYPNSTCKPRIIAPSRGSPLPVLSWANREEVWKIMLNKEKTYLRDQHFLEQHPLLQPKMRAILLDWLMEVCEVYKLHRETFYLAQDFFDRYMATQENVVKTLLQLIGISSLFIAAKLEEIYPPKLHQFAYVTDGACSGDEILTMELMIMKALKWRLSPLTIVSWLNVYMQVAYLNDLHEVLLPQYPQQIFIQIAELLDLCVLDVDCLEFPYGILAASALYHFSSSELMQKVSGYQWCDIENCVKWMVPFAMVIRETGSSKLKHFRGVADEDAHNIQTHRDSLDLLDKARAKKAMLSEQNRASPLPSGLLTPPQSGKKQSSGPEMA
T6 sequence (Q00526 whole entry, looked up): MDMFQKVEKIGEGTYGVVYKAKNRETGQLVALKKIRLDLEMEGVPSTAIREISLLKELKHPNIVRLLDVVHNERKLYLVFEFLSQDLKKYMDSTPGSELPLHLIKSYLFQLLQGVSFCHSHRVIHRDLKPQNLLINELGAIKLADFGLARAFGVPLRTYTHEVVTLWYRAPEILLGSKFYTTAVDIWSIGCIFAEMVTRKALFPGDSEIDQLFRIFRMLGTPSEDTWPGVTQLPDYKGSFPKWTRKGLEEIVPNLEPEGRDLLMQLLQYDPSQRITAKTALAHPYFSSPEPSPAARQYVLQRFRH

Structure (SMILES) | residual activity [1] [%] | residual activity [2] [%] | residual activity [3] [%] | residual activity [4] [%] | residual activity [5] [%] | residual activity [6] [%] | residual activity [7] [%] | residual activity [8] [%] | residual activity [9] [%] | residual activity [10] [%] | residual activity [11] [%] | residual activity [12] [%] | residual activity [13] [%] | residual activity [14] [%] | residual activity [15] [%] | residual activity [16] [%] | residual activity [17] [%] | residual activity [18] [%] | residual activity [19] [%] | residual activity [20] [%]
Cn1nc2c3c(cccc31)C(=O)c1ccccc1-2 | 83 | 68 | 101 | 61 | 101 | 86 | 80 | 84 | 87 | 82 | 89 | 72 | 83 | 93 | 97 | 80 | 92 | 76 | 91 | 73
O=C1NC(=O)c2cc(Nc3ccc(F)cc3)c(Nc3ccc(F)cc3)cc21 | 48 | 56 | 107 | 92 | 111 | 90 | 129 | 79 | 98 | 69 | 86 | 66 | 112 | 49 | 81 | 60 | 98 | 86 | 78 | 112
Cc1ccc(NC2=CC(=O)c3sc(C)nc3C2=O)cc1 | 101 | 105 | 110 | 97 | 101 | 106 | 91 | 91 | 97 | 91 | 92 | 95 | 102 | 97 | 107 | 87 | 91 | 85 | 97 | 85
Nc1cccc(-c2cc3c(Oc4cccc(O)c4)ncnc3[nH]2)c1 | 45 | 8 | 75 | 20 | 81 | 33 | 74 | 27 | 91 | 41 | 82 | 34 | 53 | 12 | 72 | 14 | 101 | 64 | 101 | 67
Cc1ccc(S(=O)(=O)/C=C/C#N)cc1 | 83 | 99 | 113 | 77 | 106 | 102 | 124 | 91 | 91 | 105 | 93 | 96 | 102 | 101 | 100 | 80 | 95 | 93 | 101 | 90
Cc1cc(Nc2nc(-c3ccccc3)nc3ccccc23)n[nH]1 | 57 | 12 | 59 | 7 | 97 | 68 | 67 | 25 | 70 | 15 | 63 | 19 | 69 | 32 | 71 | 31 | 53 | 9 | 19 | 1
Cn1cnc2cc3c(Nc4cccc(Br)c4)ncnc3cc21 | 58 | 13 | 91 | 62 | 103 | 94 | 132 | 87 | 110 | 102 | 102 | 81 | 96 | 104 | 98 | 90 | 99 | 92 | 84 | 102
Oc1ccc(Nc2nc(-c3ccc(Cl)cc3)cs2)cc1 | 81 | 90 | 125 | 126 | 111 | 84 | 101 | 78 | 100 | 93 | 108 | 80 | 102 | 90 | 120 | 98 | 112 | 101 | 106 | 89
O=c1cc(-c2cccc3c2Sc2ccccc2S3)oc(N2CCOCC2)c1 | 102 | 96 | 107 | 96 | 101 | 77 | 96 | 78 | 101 | 87 | 99 | 97 | 95 | 94 | 112 | 90 | 101 | 85 | 121 | 80
COc1ccc(C(=O)Nc2sc3c(c2C(N)=O)CCCC3)cc1OC | 93 | 96 | 105 | 103 | 98 | 93 | 134 | 91 | 106 | 97 | 101 | 92 | 101 | 108 | 85 | 88 | 94 | 94 | 71 | 114
COc1cc2ncnc(Nc3ccc(O)c(Br)c3)c2cc1OC | 17 | 22 | 91 | 34 | 100 | 68 | – | 42 | 102 | 88 | 84 | 71 | 84 | 51 | 98 | 67 | 87 | 86 | 81 | 78
C[C@@H](N)[C@H]1CC[C@H](C(=O)Nc2ccncc2)CC1 | 106 | 107 | 123 | 82 | – | 85 | – | – | – | – | 117 | 112 | 99 | 85 | 117 | 78 | 108 | 109 | 101 | 93
Cc1cccc(-c2[nH]c(C(C)(C)C)nc2-c2ccc3c(c2)OCO3)n1 | 97 | 106 | – | – | – | – | 133 | 103 | – | 98 | 90 | 89 | 83 | 88 | 92 | 97 | 104 | 106 | 100 | 95
CN(C)c1ccc(/C=C2\C(=O)Nc3ccccc32)cc1 | 83 | 69 | 90 | 61 | 97 | 112 | 111 | 91 | 111 | 103 | – | 89 | 106 | 87 | 102 | 96 | 102 | 50 | 88 | 80
CO[C@@H]1[C@H](N(C)C(=O)c2ccccc2)C[C@H]2O[C@]1(C)n1c3ccccc3c3c4c(c5c6ccccc6n2c5c31)C(=O)NC4 | 3 | 3 | 4 | 3 | 82 | 80 | 80 | 39 | 70 | 60 | 76 | 67 | 57 | 40 | 76 | 54 | 87 | 81 | – | 90
c1ccc(-c2n[nH]cc2-c2ccnc3ccccc23)nc1 | 104 | 58 | – | – | – | – | – | – | – | 94 | 83 | 79 | 83 | 63 | – | – | – | – | 98 | 95
Cc1cncc2cccc(S(=O)(=O)N3CCCN(C(=O)CN)C[C@H]3C)c12 | 57 | 66 | 89 | 33 | – | – | – | – | 97 | 93 | 92 | 73 | 89 | 80 | 80 | 92 | 93 | 84 | 78 | 89
CN(C)CCCn1cc(C2=C(c3c[nH]c4ccccc34)C(=O)NC2=O)c2ccccc21 | 42 | 39 | 71 | 22 | 102 | 40 | 128 | 38 | – | 35 | 88 | 33 | 75 | 25 | 81 | 33 | 103 | 53 | 47 | 13
N#C/C(=C(\N)Sc1ccc(N)cc1)c1ccccc1C(F)(F)F | 85 | 74 | 105 | 103 | 104 | 96 | 86 | – | 97 | 102 | 96 | 86 | 90 | 92 | 110 | 100 | 98 | 88 | 102 | 94
CO[C@H]1C[C@@H]2CC[C@@H](C)[C@@](O)(O2)C(=O)C(=O)N2CCCC[C@H]2C(=O)O[C@H]([C@H](C)C[C@@H]2CC[C@@H](O)[C@H](OC)C2)CC(=O)[C@H](C)/C=C(\C)[C@@H](O)[C@@H](OC)C(=O)[C@H](C)C[C@H](C)/C=C/C=C/C=C/1C | 70 | 68 | 97 | 139 | 120 | 108 | 129 | 113 | 105 | 96 | 90 | 86 | 90 | 92 | 78 | 100 | 88 | 89 | 88 | 94
CCN(CC)C(=O)c1ccc(Nc2nc(OCC3CCCCC3)c3nc[nH]c3n2)cc1 | 62 | 15 | – | 20 | – | 26 | 59 | 9 | 52 | 7 | – | 34 | 59 | 10 | 74 | 16 | 39 | 5 | 67 | 16
c1ccc(-c2n[nH]c3c2oc2ccccc23)cc1 | – | – | 114 | 73 | 94 | 75 | 128 | 64 | – | 60 | 98 | 41 | 67 | 27 | 77 | 31 | 75 | 30 | 84 | 91
